Several values for one entry are separate records, joined by “and”; a condition that tells them apart may be missing. Equal values may be shown once. ± gives the standard deviation of the averaged measurements.
tested on: SUM149; test: percent difference in area under dose-response curve of relative cell number, RPMI vs HPLM; higher = drug relatively more effective in HPLM than RPMI (negative = less effective in HPLM); conditions: treatment time: 72 h; dose range: 10-point, 1 nM to 20 µM; media compared: RPMI vs HPLM
Experimental: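 SUM149 triple-negative breast cancer cells, 500 cells/well in 384-well plates, were grown in RPMI or human plasma-like medium (HPLM) with 5% dialyzed FBS. They were pin-transferred with an anticancer plus metabolic-inhibitor library in 10-point dose series (20 µM to 1 nM). After 72 h, cells were fixed, stained with bisbenzimide and counted by Acumen plate cytometry. The AUC of relative survival vs dose was computed per medium, and the percent difference in AUC between RPMI and HPLM is reported.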

| Compound | percent difference in area under dose-response curve |
| --- | --- |
| COc1cc2c(cc1O)CC[C@@H]1[C@@H]2CC[C@]2(C)[C@@H](O)CC[C@@H]12 [2Methoxyestradiol] | -12% |
| COC1=C2C[C@@H](C)C[C@H](OC)[C@H](O)[C@@H](C)/C=C(\C)[C@H](OC(N)=O)[C@@H](OC)/C=C\C=C(/C)C(=O)NC(=CC1=O)C2=O [Geldanamycin] | -5.2% |
| Oc1cccc(-c2nc(N3CCOCC3)c3oc4ncccc4c3n2)c1 | 3.18% |
| Cc1ccc([C@@H]2O[C@H](CO)[C@@H](O)[C@H](O)[C@H]2O)cc1Cc1ccc(-c2ccc(F)cc2)s1 [Canagliflozin] | -4.56% |
| COc1cc(OC2CCN(C)CC2)ccc1Nc1ncc2c(n1)n(C1CCCC1)c(=O)n2C | -4.5% |
| C[C@@H]1CN(CC(=O)Nc2ccc3c(c2)Cc2cccc(-c4cc(=O)cc(N5CCOCC5)o4)c2S3)C[C@H](C)O1 | -5.04% |
| COc1cc(/C=C/C(=O)N2CCC=CC2=O)cc(OC)c1OC [Piperlongumine] | -18.1% |
| Nc1nccc(Oc2ccc(NC(=O)c3c[nH]cc(-c4ccc(F)cc4)c3=O)cc2F)c1Cl | -4.65% |
| Cc1ccc(NC(=O)c2ccc(CN3CCN(C)CC3)cc2)cc1Nc1nccc(-c2cccnc2)n1 [Imatinib] | -5.87% |
| C=CCn1c(=O)c2cnc(Nc3ccc(N4CCN(C)CC4)cc3)nc2n1-c1cccc(C(C)(C)O)n1 | 0.0373% |
| Cc1cc(NC(=O)c2cccc(NC(=O)/C=C/CN(C)C)c2)ccc1Nc1nccc(-c2cccnc2)n1 | 7.32% |
| CN(C)CC[C@H](CSc1ccccc1)Nc1ccc(S(=O)(=O)NC(=O)c2ccc(N3CCN(Cc4ccccc4-c4ccc(Cl)cc4)CC3)cc2)cc1[N+](=O)[O-] | -4.67% and 1.88% |
| CC1(COc2ccc3c(c2)ncn3-c2ccc3cccc(N4CCC(N)CC4)c3n2)COC1 [Crenolanib] | -11.6% |
| CC(C)(C#N)c1cc(Cn2cncn2)cc(C(C)(C)C#N)c1 [Anastrozole] | -1.33% |
| Clc1ccc(C(c2ccccc2Cl)C(Cl)Cl)cc1 (stereo not given) [Mitotane] | -3.24% |
| NC1(c2ccc(-c3nc4ccn5c(=O)[nH]nc5c4cc3-c3ccccc3)cc2)CCC1 | 0.884% |
| O=C(/C=C/c1cccnc1)NCCCCC1CCN(C(=O)c2ccccc2)CC1 | -32.8% |
| C[C@H]1[C@H](OC(=O)CCC(=O)O)O[C@@H]2O[C@@]3(C)CC[C@H]4[C@H](C)CC[C@@H]1[C@@]24OO3 [Artesunate] | -1.87% |
| Cc1cc(/C=C/c2ccc3cc(N(C)C)ccc3[n+]2C)c(C)n1-c1ccccc1 [Pyrvinium_pamoate] | -34.5% |
| COc1cc(F)c(F)c(Nc2ccc(I)cc2F)c1NS(=O)(=O)C1(C[C@H](O)CO)CC1 [Refametinib] | -9.94% |

| Compound | percent difference in area under dose-response curve |
| --- | --- |
| O=c1[nH]c(=O)n([C@H]2C[C@H](O)[C@@H](CO)O2)cc1F [Floxuridine] | 14.1% |
| O=C1[C@H](CC[C@H](O)c2ccc(F)cc2)[C@@H](c2ccc(O)cc2)N1c1ccc(F)cc1 [Ezetimibe] | -5.77% |
| COc1ccc(COc2cc3oc(=O)c4cc(C(C)O)ccc4c3cc2OC)cc1 (stereo not given) [Palomid_529] | -0.0774% |
| Cc1cnc(NC(=O)Nc2cc(Br)c(C)cc2OC[C@@H]2CNCCO2)cn1 | 1.27% |
| CC(C)NCCCn1c(Sc2cc3c(cc2I)OCO3)nc2c(N)ncnc21 | -28.4% |
| CS(=O)(=O)CCNCc1ccc(-c2ccc3ncnc(Nc4ccc(OCc5cccc(F)c5)c(Cl)c4)c3c2)o1 [Lapatinib] | -5.33% |
| C=CC(=O)Nc1cccc(Oc2nc(Nc3ccc(N4CCN(C)CC4)cc3OC)ncc2Cl)c1 | 3.23% |
| Nc1nc(Cl)nc2c1ncn2[C@H]1C[C@H](O)[C@@H](CO)O1 [Cladribine] | -12.6 ± 2.1% |
| Cn1cncc1[C@@](N)(c1ccc(Cl)cc1)c1ccc2c(c1)c(-c1cccc(Cl)c1)cc(=O)n2C [Tipifarnib] | -21.7% |
| C/C=C1\NC(=O)[C@H]2CSSCC/C=C/[C@H](CC(=O)N[C@H](C(C)C)C(=O)N2)OC(=O)[C@H](C(C)C)NC1=O [Romidepsin] | -30.5% |
| CO[C@H]1C[C@@H]2CC[C@@H](C)[C@@](O)(O2)C(=O)C(=O)N2CCCC[C@H]2C(=O)O[C@H]([C@H](C)C[C@@H]2CC[C@@H](O)[C@H](OC)C2)CC(=O)[C@H](C)/C=C(\C)[C@@H](O)[C@@H](OC)C(=O)[C@H](C)C[C@H](C)/C=C/C=C/C=C/1C [Rapamycin] | 12.8% |
| Cc1ccc(C)c(Oc2ccncc2C(=O)N2CCN(C3CC3)c3ccccc32)c1 | -4.99% |
| CS(=O)(=O)CCNCc1ccc(-c2ccc3ncnc(Nc4ccc(OCc5cccc(F)c5)c(Cl)c4)c3c2)o1 [Lapatinib_Ditosylate] | -5.86% |
| C=CCc1cccc(/C=N/NC(=O)CN2CCN(Cc3ccccc3)CC2)c1O | -12.9% |
| O=C(Nc1c[nH]nc1-c1nc2ccc(CN3CCOCC3)cc2[nH]1)NC1CC1 | -10.6% |
| C=CC(=O)Nc1cccc(Nc2nc(Nc3ccc(NC4CN(CCF)C4)cc3OC)ncc2C(F)(F)F)c1 | 10.4% |
| COc1ccc(-c2ccc3c(N4CCOCC4)nc(N4C[C@@H](C)O[C@@H](C)C4)nc3n2)cc1CO | -2.21% |
| C#Cc1cccc(Nc2ncnc3cc(OCCOC)c(OCCO)cc23)c1 | -0.553% |
| Cc1cn(-c2cc(NC(=O)c3ccc(C)c(Nc4nccc(-c5cccnc5)n4)c3)cc(C(F)(F)F)c2)cn1 [Nilotinib] | -3.16% |
| COC(=O)c1ccc2c(c1)NC(=O)/C2=C(\Nc1ccc(N(C)C(=O)CN2CCN(C)CC2)cc1)c1ccccc1 | 3.26% |

From the supplement of paper PMC11383364
